Compound activity: PubChem BioAssay, several laboratories
CHT inh: inhibitors of human choline transporter CHT | CHT-expressing cells, membrane potential dye, choline response; stronger effect = lower value | AID 488975, 2010 | actives 0.86% (n = 310,000) | High affinity choline transporter 1 (Homo sapiens), Q9GZV3 | B-score at 10 µM;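 active = B-score over 3 SD under the library average, and starting fluorescence ratio not unusually high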;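 note: choline stimulus applied at its EC90 after an EC20 pre-addition; B-score computed on integrated fluorescence ratio after choline addition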
Target sequence (Q9GZV3 whole entry, looked up): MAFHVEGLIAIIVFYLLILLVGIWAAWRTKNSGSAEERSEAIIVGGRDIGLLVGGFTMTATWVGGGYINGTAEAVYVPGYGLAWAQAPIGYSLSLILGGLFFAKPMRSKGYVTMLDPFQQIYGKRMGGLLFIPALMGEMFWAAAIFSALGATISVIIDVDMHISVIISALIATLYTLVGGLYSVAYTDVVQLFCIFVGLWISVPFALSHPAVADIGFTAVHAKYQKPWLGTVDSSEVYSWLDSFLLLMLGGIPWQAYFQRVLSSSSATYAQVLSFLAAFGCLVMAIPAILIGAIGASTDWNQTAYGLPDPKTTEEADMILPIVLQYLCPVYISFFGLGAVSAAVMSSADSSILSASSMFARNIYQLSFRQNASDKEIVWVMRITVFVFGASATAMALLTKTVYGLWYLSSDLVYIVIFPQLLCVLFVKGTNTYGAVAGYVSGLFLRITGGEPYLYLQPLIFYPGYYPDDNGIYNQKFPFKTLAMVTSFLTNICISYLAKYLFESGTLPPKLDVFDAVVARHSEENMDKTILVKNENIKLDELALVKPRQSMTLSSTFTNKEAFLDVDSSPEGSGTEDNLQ
CHT allo act: CHT positive allosteric modulators, primary screen, cell-based, membrane potential dye, choline EC20; CHT-expressing cells; stronger effect = higher value; LV-AA mutant CHT in HEK293 cells; B-score at 10 µM; actives 0.49% (n = 310,000);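 active = initial fluorescence not abnormally high and integrated response B-score, plate-corrected, over 3 SD above library mean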
ANO1 activ: TMEM16A chloride channel activators or potentiators, primary screen, cell-based, HTS. Anoctamin-1 (Mus musculus), Q8BHY3. HEK293 TMEM16A/YFP-H148Q/I152L, iodide quench fluorescence; stronger effect = lower value. B-score at 10 µM. actives 0.3% (n = 340,000);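 active = fluorescence-ratio B-score plate-corrected deviation score at least 3 library SD below zero, with starting fluorescence score within 5 deviations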;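 note: channel opened by trigger with iodide after compound preincubation; score built on the fluorescence ratio of max minus min over baseline; more negative score means more quench and so TMEM16A activation or potentiation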
HDAC3 inhib: HDAC3 deacetylase inhibitors, primary screen, biochemical, fluorescence, cell-free homogeneous; Histone deacetylase 3 (Homo sapiens), O15379; recombinant HDAC3, fluorogenic peptide/trypsin coupled; inhibition, % at 8.3 µM; actives 0.15% (n = 320,000); AID 2718, 2010; in the data active = inhibition above about 26%, passing the limit was not always enough
PHOSPHO1 block: PubChem AID 1565; actives 1.1% (n = 290,000); Phosphoethanolamine/phosphocholine phosphatase (Homo sapiens), Q8TCT1; inhibition, % at 13.3 µM; recombinant PHOSPHO1, absorbance phosphatase assay; in the data active = inhibition above about 60%
TMEM16A inh: TMEM16A chloride channel inhibitors, primary screen, cell-based, HTS; normalized B-score (activity score, 25-100; higher = stronger inhibition) at 10 µM; AID 588511, 2011; actives 1.2% (n = 310,000); HEK293 TMEM16A/YFP iodide influx fluorescence, ionomycin; Anoctamin-1 (Mus musculus), Q8BHY3;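 active = ratio plate-corrected score three or more library SD toward inhibition, starting fluorescence score within five deviations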;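 note: score derived from kinetic fluorescence span divided by baseline fluorescence per well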
* marks the source's active call; other numbers are inactive results; i = inactive; u = inconclusive; x = no result shown. Hits are enriched below; roughly 3.2% of the tested compounds scored in any of these assays.

SMILES	CHT inh	CHT allo act	ANO1 activ	HDAC3 inhib	PHOSPHO1 block	TMEM16A inh
O=C(N/N=C/c1nn(-c2ccccc2)cc1-c1ccc(Cl)cc1)c1ccncc1	i	i	x	-0.7	0.9	25*
O=C(COC(=O)c1ccc(Cl)cc1[N+](=O)[O-])NNC(=O)c1cccs1	i	i	i	0.4	x	i
COc1ccc(CCN2C(=O)CSC2c2ccc(OC)c(OC)c2)cc1OC (stereo not drawn)	i	i	i	-3.0	-3.0	i
CC(=NCC1CCNCC1)C1=C(O)CC(C)(C)CC1=O	i	i	i	-6.5	2.9	i
CC1=CC2=NC(=O)/C(=C\c3cc(C)n(-c4ccccc4)c3C)C(=N)N2O1	i	i	-4.95*	-4.6	-29.6	i
COc1cc(C2NC(=O)c3ccccc3O2)ccc1OC(C)C (stereo not drawn)	i	i	i	3.3	x	i
CC(C)NCC(O)Cn1c2c(c3ccccc31)CCc1c-2cnn1-c1ccccc1 (stereo not drawn)	-6.48*	i	i	-27.6	-9.1	i
O=C(c1cc2cc(Br)ccc2o1)N1CCN(c2ccccc2)CC1	i	i	i	0.4	-7.4	i
Cc1cc(C)c(NC(=O)Cn2nc(-c3ccccc3)nc2-c2ccccc2)c(C)c1	i	i	i	-4.6	-27.7	i
CCn1c(=N)n(CC(=O)c2ccc(Cl)c(Cl)c2)c2ccccc21	i	i	i	-4.7	37.1	i
CCCCn1c(N)c(-c2nc3ccccc3o2)c2c([N+](=O)[O-])nn(C)c(=O)c21	i	i	i	-4.4	-3.9	i
O=C(NCc1ccc(Cl)cc1)c1ncn[nH]1	i	i	i	0.1	72.9*	i
CCOc1cc(/C=N\NC(=O)c2ccc(C)nc2)ccc1OC(=O)c1ccc(F)cc1	i	i	i	-2.7	24.0	i
CCCCN(CCCNC(=O)c1c(C)cc(=O)oc1C)c1ccccc1	i	i	i	1.7	0.1	i
COc1cccc(C(=O)NCc2ccc3c(c2)OCO3)c1	i	i	i	-7.5	-11.0	i
COCCN1CSC(=S)N(Cc2ccco2)C1	i	i	i	6.9	94.5*	i
CCn1c(-c2ccccc2Cl)nn(CC(=O)Nc2ccccc2C)c1=S	i	i	i	3.8	100.4*	i
Cc1ccc(Cl)cc1Nc1nc(-c2sc(NC(=O)c3ccco3)nc2C)cs1	i	i	i	-1.4	41.6	i
CC(C)N(C(=S)Nc1cccc(C(F)(F)F)c1)C(C)c1ccccn1 (stereo not drawn)	i	i	i	4.7	27.9	100*
C#CCOCCOCCOCCNc1nc(N2CCN(C(=O)CCCCCCCCCCNC(=O)[C@H](CCCCN)n3cc(C)nn3)CC2)nc(N2CCN(C(=O)CCCCCCCCCCNC(=O)[C@H](CCCN=C(N)N)n3cc(C[C@@H](C)CC)nn3)CC2)n1	i	i	x	16.4	x	100*
Cc1cc2cc(CCNS(=O)(=O)c3ccc(F)cc3)c(=O)[nH]c2cc1C	i	i	i	-10.3	-8.0	i
C=CCSc1nnc(-c2sc(-c3ccccc3)nc2C)n1C	i	i	i	-49.5	-11.3	i
C#CCOCCOCCOCCNc1nc(N2CCN(C(=O)CCCCCCCCCCNC(=O)[C@@H](CCSC)n3cc(CCO)nn3)CC2)nc(N2CCN(C(=O)CCCCCCCCCCNC(=O)[C@H](CCCN=C(N)N)n3cc(C[C@@H](C)CC)nn3)CC2)n1	i	i	-26*	69.2*	x	100*
CCOc1cc(/C=N/NC(=O)CCn2nnc3ccccc32)ccc1O	i	i	i	-0.8	10.6	i
CCN(CC)S(=O)(=O)c1cccc(-c2nnc(SCCCC(=O)c3ccc(F)cc3)o2)c1	i	i	-4.6*	1.1	-1.0	i
SMILES	CHT inh	CHT allo act	ANO1 activ	HDAC3 inhib	PHOSPHO1 block	TMEM16A inh
O=C(Nc1cc2c(oc1=O)CCCC2=O)c1cccc(Cl)c1	i	i	i	2.0	64.6*	i
O=C(CNS(=O)(=O)c1ccccc1)Nc1ccccc1Br	i	i	i	-5.1	19.8	i
COc1ccc(NC(=O)c2c(Nc3ccccc3)sc(C(=O)c3ccc(F)cc3)c2N)cc1	i	i	i	-10.0	22.8	100*
CN(C)C(=O)CSc1cccc2cccnc12	i	i	i	-8.1	71.4*	i
COc1cccc(NC(=O)CN(C)C(=O)c2cc3ccccc3cc2OC)c1	x	x	-34.1*	u	x	x
Nc1nc(Cl)cc(N2CCC(c3cc(-c4ccc(Cl)cc4)n[nH]3)CC2)n1	i	i	i	3.8	20.2	100*
O=C(Nc1ccc(Br)cc1)c1ccc(N2C(=O)C3CC=CCC3C2=O)cc1 (stereo not drawn)	i	i	i	-9.9	5.9	i
CCOc1ccc(N=C2NN=C(c3cc(C)n(CC4CCCO4)c3C)CS2)cc1 (stereo not drawn)	i	i	i	-0.9	-27.4	i
C=CCN(C(=O)CSC1=NC(=O)CN1C(C)=O)c1nc(C)c(-c2ccccc2)s1	i	i	i	68.1*	-26.9	i
Cc1cc(NC(=O)COC(=O)C2CCN(S(=O)(=O)c3cccc(Cl)c3Cl)CC2)no1	i	i	i	-1.6	-6.3	100*
CCOc1cc(N2CCOCC2)c(OCC)cc1NC(=O)[C@H](C)N1C(=O)C2CC=CCC2C1=O (stereo partly drawn)	i	i	i	3.9	62.9*	i
CC(=O)C(Cc1ccccc1)NC(=O)CN1c2cccc3cccc(c23)S1(=O)=O (stereo not drawn)	x	x	-9.82*	-5.7	x	x
O=C(NCCc1cn2ccccc2n1)c1ccc(Br)o1	i	i	i	0.1	1.2	i
CC(C)(C)NC(=O)N1CCC(CO)(Cc2ccccc2Cl)CC1	i	i	-6.9*	x	14.8	i
Cc1ccccc1Nc1nnc(SCc2cc([N+](=O)[O-])cc3c2OCOC3)s1	i	i	i	3.4	90.4*	i
CC(C)(C)N(Cc1ccccc1)C(=O)COC(=O)C1CCN(c2ccc(C(F)(F)F)cn2)CC1	x	x	-44*	-3.5	x	x
Cc1ccc(C2C(C(=O)c3ccco3)=C(O)C(=O)N2c2nnc(C)s2)cc1 (stereo not drawn)	i	i	i	2.8	-27.2	i
C=C(C)COc1ccc(-c2[nH]ncc2-c2ccccc2OC)c(O)c1	i	i	i	-0.3	-13.6	i
CCN1C(=O)/C(=C2/C=Cc3ccccc3N2C)OC1=S	i	i	i	-3.0	65.0*	i
O=C(CSCc1c(Cl)cccc1Cl)NN=C1CCCC1	i	i	-28.9*	-1.3	6.6	i
O=C1OCCC1Sc1nnnn1-c1ccccc1 (stereo not drawn)	i	i	i	0.8	43.3	i
Nc1nc(-c2ccco2)nn1C(=O)c1cccnc1	i	i	i	18.4	19.2	i
